Screens: PubChem BioAssay, Fisher Drug Discovery Resource Center
This is one part of a sample in which hits are shown more often than they occur.
mcGAS RapidFire = blocks mouse cGAS cGAMP production | recombinant mouse cGAS, cGAMP by RapidFire MS | inhibition, % at 12.5 µM | 0.18% of 130,000 active | AID 1259397;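 active = inhibition of cGAS enzyme activity at or above 60%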;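 also: enzyme stimulated by 45 bp dsDNA with ATP and GTP substrates; cGAMP share of summed cGAMP plus half ATP and half GTP signals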
Numbers stand for hits; – = inactive; ! = not active in a repeat.

SMILES | mcGAS RapidFire
Cc1cc2nc(-c3ccccc3)c(=O)n(C)c2cc1C | –
COc1ccc(CCN2CCC(CN(C)Cc3cc(OC)ccc3F)CC2)cc1 | –
Nc1c2c(nc3ccccc13)CCCC2 | –
N#Cc1cccc(S(=O)(=O)Nc2c(F)cccc2N2CCCC2)c1 | –
CCOC(=O)c1cccc2c1-c1ccccc1/C2=N/O | –
O=S(=O)(CC1CCCO1)Nc1ccc(N2CCCC2)c(Cl)c1 (configuration not stated) | –
COc1ccc(-c2ccc(NC(=O)C3CC3)nc2)c2cccnc12 | –
O=C1Oc2ccccc2C2c3sc(=O)[nH]c3SCC12 (configuration not stated) | 90.9
COc1ccc(C2C(C(=O)c3ccccc3)C(O)(C(F)(F)F)N(C)C(=O)N2C)cc1 (configuration not stated) | –
C/C(=N/OC(=O)c1ccccc1C)c1ccc(Cl)cc1Cl | –
CC1Sc2ccccc2N(Cc2ccc(F)c(Cl)c2)C1=O (configuration not stated) | –
CCC(=O)Nc1ccc(C(=O)Cn2cc(Br)cn2)cc1 | –
O=C(CSCc1ccccc1)c1ccccc1Br | –
O=C(Nc1n[nH]c(=S)s1)c1ccco1 | –
COc1cccc(-c2ccc3c(c2)N(Cc2ccc4c(c2)OCO4)C(=O)C(C)S3)c1 (configuration not stated) | –
CC(C)c1ccc(/C=N\NC(=O)CSc2nnc(-c3ccccc3)n2-c2ccccc2)cc1 | –
CNC(=O)c1ccc(-c2ccc(OC)c3ncccc23)s1 | –
CCCc1ccc(CN2CC[C@H](CO)[C@@H](O)C2)o1 | –
Cc1cccnc1NC(=O)Nc1ccc(N2CCCN(C)CC2)cc1 | –
COc1cccc2cc(C(=O)Nc3cccc(Cl)c3)c(=O)oc12 | –
COc1ccc(-c2ccc(C(=O)N3CCCC3)o2)c2cccnc12 | 86.0
CCc1nn2c(N)c(C=C3C=CC(=O)C=C3)c(=O)nc2s1 | 89.4
N[n+]1cnn(CC(=O)c2ccccc2)c1 | –
O=C(O)C1Sc2[nH]c(=O)sc2C2c3cc(Cl)cc(Cl)c3OC(=O)C12 (configuration not stated) | –
Cc1cc2nc3c(=O)[nH]c(=O)nc-3n(C)c2cc1C=O | 91.1
SMILES | mcGAS RapidFire
CCOC(=O)N1CCC(N2CCCC(Nc3ccc(F)c(F)c3)C2)CC1 (configuration not stated) | –
Nc1c(C=C2C=CC(=O)C=C2)c(=O)nc2sc(-c3ccccc3Cl)nn12 | –
N[n+]1cnn(CC(=O)c2ccccc2Br)c1 | 98.1
Cc1nn(CC(=O)c2ccc(Cl)cc2Cl)c(C)[n+]1N | –
O=C(CN1CCc2sccc2C1)Nc1ccc(F)c(F)c1 | –
O=c1oc2ccc(O)cc2c2c1NCCC2 | –
O=[N+]([O-])c1ccc(Cl)c(S(=O)(=O)N2c3cccc4cccc(c34)S2(=O)=O)c1 | –
O=C(O)CC12CSc3[nH]c(=O)sc3C1c1ccccc1OC2=O (configuration not stated) | –
Nc1c(C=C2C=CC(=O)C=C2)c(=O)nc2sc(-c3ccccc3)nn12 | –
O=C(O)[C@H]1C[C@H](C(=O)Nc2ccc(F)cc2)CN(Cc2cc3ccccc3o2)C1 | –
Cc1cc2nc3c(=O)[nH]c(=O)nc-3n(CC(O)C(O)C(O)CO)c2cc1C (configuration not stated) | –
C=CCn1c(C)csc1=Nc1ccc(Cl)cc1 | –
CC1Sc2ccc(-c3ccco3)cc2N(Cc2ccc(Cl)cc2)C1=O (configuration not stated) | 65.7
O=C(Nc1n[nH]c(=S)s1)c1cccs1 | 76.5
CC(=O)N1N=C(c2ccc(C(C)(C)C)cc2)OC1C(=O)NCc1ccccc1C(F)(F)F (configuration not stated) | –
Cc1n[nH]c(C)c1CNC(=O)c1cccc(NCc2cccs2)c1 | –
C/C(=C(/NC(=O)c1ccccc1)C(=O)NC1CCCCC1)c1ccc(C)cc1 | –
O=C(c1c(O)c2ccccc2oc1=O)C1CCC1 | –
O=C1CNc2c(c(=O)oc3ccccc23)N1 | 95.6
CC(=O)Nc1ccc(C(=O)Nc2ccc3c(c2)OC2(CCCCC2)O3)cc1 | –
N#CCCCCS(=O)(=O)Nc1ccc(N2CCCC2)c(F)c1 | 62.7
COc1nn(C)cc1C(=O)NC1CCCCCC1 | –
O=c1c(O)cccc2cc(O)c(O)c(O)c12 | 65.3
Nc1c2ccccc2nc2ccccc12 | 77.7!
CN(C)CCC1CN(C(=O)c2ccc(C(F)(F)F)cc2)CCO1 (configuration not stated) | –
SMILES | mcGAS RapidFire
Cc1ccccc1C(=O)O/N=C1/C(=O)c2ccccc2-c2ccccc21 | 70.4
COCCN1C(=O)COCc2cc(-c3cccnc3)ccc21 | –
O=C(Nc1nc(-c2ccc(Cl)s2)cs1)c1cccs1 | –
Cc1ccc2c(N)cccc2n1 | –
CCc1cccc(CC)c1NC(=O)Cn1cnc2c(cnn2C)c1=O | –
CC(Sc1ncc(C(F)(F)F)cc1Cl)C(=O)NC(=O)NC1CCCC1 (configuration not stated) | –
CC(=O)Oc1cn(CC2CCCO2)c2nc(C)n3c4ccccc4nc3c12 (configuration not stated) | –
N[n+]1cnn(CC(=O)c2ccc(Br)cc2Br)c1 | 82.6
CCOc1ccc(Cl)cc1S(=O)(=O)NC(C)(C)C | –
